# Among all 16,000 compounds or so, about 5,100 (32%) were called active. Roughly 25% stayed inconclusive and do not appear here. Calls follow the shape of the dose curve; as a rule, active = well fitted curve in the direction sought with a large enough effect; inconclusive = small, poorly fitted or top-dose-only effect, or effect the other way; inactive = no such curve, though single readings can be large or run the other way. This is one part of the list.
# Molecular target: Cytochrome P450 3A4 (Homo sapiens) (UniProt P08684)
# Assay: Cytochrome panel assay with activity outcomes
# Conditions: recombinant CYP, pro-luciferin dealkylation, luminescence, p450-cyp3a4; series mostly up to 57.1 µM
# % is scaled to controls: 0 for no effect and ±100 for the full control effect.
# Sequence of Cytochrome P450 3A4 (Homo sapiens) (P08684 whole entry, looked up): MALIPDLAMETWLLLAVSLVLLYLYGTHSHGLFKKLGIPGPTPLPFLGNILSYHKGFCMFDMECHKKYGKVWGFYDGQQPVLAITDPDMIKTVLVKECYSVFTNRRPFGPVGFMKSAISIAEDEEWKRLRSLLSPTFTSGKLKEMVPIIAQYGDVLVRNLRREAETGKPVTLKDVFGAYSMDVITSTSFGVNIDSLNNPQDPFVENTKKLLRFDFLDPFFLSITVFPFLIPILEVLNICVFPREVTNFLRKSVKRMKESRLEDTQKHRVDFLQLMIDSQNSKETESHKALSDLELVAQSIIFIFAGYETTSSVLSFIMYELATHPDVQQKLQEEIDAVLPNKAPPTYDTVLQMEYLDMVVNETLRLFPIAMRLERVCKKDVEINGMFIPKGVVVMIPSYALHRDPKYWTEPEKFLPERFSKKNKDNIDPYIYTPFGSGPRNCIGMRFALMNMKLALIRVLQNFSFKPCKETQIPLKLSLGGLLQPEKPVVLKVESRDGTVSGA
SMILES,AC50,"activity, negative = inhibition"
O=C(c1cccs1)N1CCN(C(=O)C(c2ccccc2)c2ccccc2)CC1,inactive,
FC(F)(F)c1ccccc1-c1cncnc1NCCN1CCOCC1,0.794 µM (active),
Cc1nc2nc(SCC(=O)NCc3ccco3)nn2c(C)c1Cc1c(F)cccc1Cl,10 µM (active),
COc1cc2c(cc1OC)CN(C(=S)Nc1ccccc1)CC2,12.6 µM (active),
Nc1c(N=Nc2cccc(Cl)c2)c(=O)[nH]n1-c1ccccc1,,-21.9% [at 2.29 µM] (inactive)
N#CCCn1c(=O)c(-c2ccc(Cl)cc2)nc2cnc(Oc3cccc(Cl)c3)nc21,inactive,
Cc1cccc(C)c1NC(=O)CCN1C(=O)C2C3CCC(C3)C2C1=O (stereo unspecified),,0.821% [at 2.29 µM] (inactive)
CC[C@]1(C)CC(=O)NC1=O,inactive,
CN(C)c1ncc2nc(-c3ccccc3)c(=O)n(CCc3ccccc3)c2n1,inactive,
CC(C)(C)c1nnc(NC(=O)NS(=O)(=O)c2ccccc2)s1,inactive,
NCCSCCc1ccccc1,,-8.42% [at 11.4 µM] (inactive)
O=C(O)CC[C@@H](NC(=O)c1ccccc1C(=O)O)C(=O)O,inactive,
CCCCCCc1c(C[C@H](N)C(=O)O)o[nH]c1=O,inactive,
CCSC[C@@H](N)C(=O)O,,-3.53% [at 11.4 µM] (inactive)
COC(=O)[C@@]1(Cc2ccccc2)[C@H]2c3cc(C(=O)N4CCCC4)n(Cc4cc(F)cc5c4OCOC5)c3C[C@H]2CN1C(=O)c1ccccc1,3.98 µM (active),
COc1ccc2c(c1)c(CC(=O)N1CCOCC1)c(C)n2C(=O)c1ccc(Cl)cc1,5.01 µM (active),
Nc1nc(C(=O)O)c(N=Nc2ccccc2)c(=O)[nH]1,,-12.5% [at 11.4 µM] (inactive)
CCN(CC)CCOc1ccc(/C(=C(\Cl)c2ccccc2)c2ccccc2)cc1,inactive,
N#CCCn1c(=O)c(CCc2ccccc2)nc2cnc(Oc3cccc(Cl)c3)nc21,0.794 µM (active),
Cc1ccc(C(=O)O)cc1N1C(=O)c2cccc3cc(Br)cc(c23)C1=O,,19.6% [at 2.29 µM] (inactive)
Cc1cnc(CNc2nc(-c3ccccc3C(F)(F)F)nc3ccccc23)cn1,5.01 µM (active),
O=C(NC1CCCc2ccccc21)C1CCN(S(=O)(=O)N2CCCCCC2)CC1 (stereo unspecified),7.94 µM (active),
CN(C)C(=O)c1ccc(-c2nc(NCc3cccs3)c3ccccc3n2)cc1,15.8 µM (active),
CN(C)N1C(N)=C(C#N)C(c2cccnc2)C2=C1CC(C)(C)CC2=O (stereo unspecified),2.24 µM (active),

SMILES,AC50,"activity, negative = inhibition"
CCCn1nc2cc(C(=O)NCCCCc3ccccc3)ccc2c1OCC,15.8 µM (active),
Cc1noc(C)c1-c1nccc(N2CCOCC2)n1,inactive,
Cc1ccccc1C(=O)c1c[nH]c(C(=O)NCC2CCCO2)c1 (stereo unspecified),,2.67% [at 11.4 µM] (inactive)
COCCn1c(=O)c(-c2ccc(Cl)cc2)nc2cnc(OC)nc21,7.94 µM (active),
COCCNC(=O)CCn1c(=O)oc2ccccc21,inactive,
CC(C)(C)c1ccc(C(=O)c2c[nH]c(C(=O)NCCCn3ccnc3)c2)cc1,0.282 µM (active),
CS(=O)(=O)Nc1cccc(-c2nc(N3CCOCC3)c3ccccc3n2)c1,1.58 µM (active),
O=c1c2c(-c3cccs3)csc2[nH]c(=S)n1-c1ccccc1,14.1 µM (active),
O=C(O)c1ccccc1N/N=C\c1ccnc2ccccc12,,-0.0882% [at 2.29 µM] (inactive)
COc1cc2c(CCNC(C)=O)c[nH]c2cc1Cl,15.8 µM (active),
Cc1ccc2c(c1)N(CCC(=O)NCc1cccnc1)C(=O)CO2,3.55 µM (active),
COc1ccccc1CN1CCC2(CC1)CCN(C(C)=O)CC2,inactive,
COc1cc(NC(=S)NC(=O)c2c(OC)cccc2OC)ccc1NC(=O)c1cccs1,3.16 µM (active),
Cc1cc(C)c2c(-n3cccc3)n[nH]c2n1,inactive,
Cc1cc(C)c(S(=O)(=O)Nc2cccc(C(F)(F)F)c2)c(C)c1,12.6 µM (active),
CCOc1ccc(NC(=O)c2ccc(OC)cc2)cc1,inactive,
COc1cccc(Nc2nc(-c3ccc(O)cc3)cs2)c1,7.08 µM (active),
COc1cccc(-c2csc(N3CCN(CC(=O)NNC(=O)c4ccc(Cl)cc4)CC3)n2)c1,11.2 µM (active),
CC(C)[C@H]1C(=O)C(C(N)=O)=C(O)[C@]2(O)C(=O)C3=C(O)c4c(O)ccc(N(C)C)c4C[C@H]3C[C@@H]12,inactive,
COc1cc(/C=N/NC(N)=O)c(Br)cc1OCC(=O)Nc1ccccc1C,3.55 µM (active),
CCOC(=O)c1ccc(-c2ccc(CO)o2)cc1,,1.82% [at 2.29 µM] (inactive)
Cn1c(=O)c2c(nc(C(=N)SCC(=O)O)n2C)n(C)c1=O,,-27.7% [at 11.4 µM] (inactive)
CN1CCN(c2ncc3nc(-c4ccccc4)c(=O)n(CCc4ccccc4)c3n2)CC1,inactive,
CC(=O)c1c(C(C)=O)c(C)n(NC(=O)c2ccncc2)c1C,inactive,

SMILES,AC50,"activity, negative = inhibition"
O=C(O)[C@@H]1C[C@@H](C(=O)O)N1,inactive,
O=C(COc1ccccc1C(=O)N/N=C\c1ccc(O)c(O)c1)N/N=C/c1ccc(O)c(O)c1,,12.4% [at 2.29 µM] (inactive)
CCN1C(=O)C(CC(=O)Nc2ccc(OC)cc2)N(Cc2cccnc2)C1=S (stereo unspecified),11.2 µM (active),
CCOC(=O)c1c(C)[nH]c(C)c1C(=O)COC(=O)c1ccc(S(=O)(=O)N(CC)CC)cc1,0.282 µM (active),
Fc1ccc2c(c1)C1C=CCC1C(c1cc3c(cc1Br)OCO3)N2 (stereo unspecified),,-4.14% [at 2.29 µM] (inactive)
CC(C)(Sc1ccc(CCN(CCCCC2CCCCC2)C(=O)NC2CCCCC2)cc1)C(=O)O,3.98 µM (active),
CC(C)=CCC/C(C)=C/CO/N=C1/C[C@@H](O)[C@@H](O)[C@@H]2[C@@H]3C(=O)N(Cc4ccccc4)C(=O)[C@H]3CC[C@@H]12,,-7.78% [at 11.4 µM] (inactive)
C=CCN=C1CC(C)(C)CC(=O)/C1=C(/O)CCC(=O)OC,inactive,
Cc1ccccc1-c1nc(N2CCOCC2)c2ccccc2n1,15.8 µM (active),
CCn1c(SCC(=O)c2ccccc2)nnc1-c1cccs1,8.91 µM (active),
CN(C)c1ccc(-c2cncnc2NCc2cccnc2)cc1,0.631 µM (active),
O=C(CC1CCCC1)Nc1ccc2c(c1)CCC2,14.1 µM (active),
COc1cccc(-c2ccc3ncnc(N(C)Cc4ccco4)c3c2)c1,12.6 µM (active),
COc1ccc(C2Nc3ccccc3C(=O)N2Cc2ccco2)cc1COc1ccc([N+](=O)[O-])cc1 (stereo unspecified),4.47 µM (active),
CCc1nnc(NC(=O)CSc2ncnc3c2cnn3-c2ccc(OC)cc2)s1,inactive,
CN(C)CCN1C(=O)C(O)=C(C(=O)c2cc3ccccc3o2)C1c1ccccn1 (stereo unspecified),inactive,
COc1ccccc1CNc1ncnc2ccc(-c3ccc(C(=O)N(C)C)cc3)cc12,10 µM (active),
CCNc1ncc2nc(-c3ccc(OC)cc3)c(=O)n(Cc3ccc(F)cc3)c2n1,inactive,
CC(=O)Nc1nonc1NC(=O)c1ccc(C(C)(C)C)cc1,,-6.73% [at 11.4 µM] (inactive)
O=C(CON1C(=O)c2ccccc2C1=O)c1ccccc1,,-17.5% [at 11.4 µM] (inactive)
O=S1(=O)OC(c2ccc(O)cc2)(c2ccc(O)cc2)c2ccccc21,,-11.8% [at 11.4 µM] (inactive)
CN1CCN(c2ccnc(-c3cccc(NS(C)(=O)=O)c3)n2)CC1,25.1 µM (active),
CN(C)C(=O)c1ccc(-c2nccc(N(C)Cc3ccco3)n2)cc1,inactive,
CCN1C(=O)/C(=C2\SC(N3CCCCC3)=NC2=O)c2ccccc21,14.1 µM (active),

SMILES,AC50,"activity, negative = inhibition"
C[C@H]1CN(S(=O)(=O)c2cccc3cnccc23)CCN1,10 µM (active),
Cc1ccccc1NC(=O)Cn1cnc2c1c(=O)n(C)c(=O)n2C,inactive,
COc1c(F)c(F)c(C(=O)O)c(Nc2ccc(C)cc2)c1F,inactive,
CC(C)NCCCOc1ccc(Cl)cc1Br,,6.16% [at 2.29 µM] (inactive)
COc1ccc(-n2ccnc2SCC(=O)Nc2ccc(OC)cc2OC)cc1,3.98 µM (active),
CN1CCN(c2ncc3nc(-c4cccs4)c(=O)n(CCc4ccccc4)c3n2)CC1,20 µM (active),
COc1cccc(-c2nccc(-n3ccnc3)n2)c1,1 µM (active),
CC(=O)OCC1=C(C(=O)O)N2C(=O)[C@@H](NC(=O)Cc3cccs3)[C@@H]2SC1,inactive,
Fc1ccc(Cn2c(SCc3ccc(F)c(C(F)(F)F)c3)nnc2C(F)(F)F)cc1,20 µM (active),
O=C(NC(NC(=S)Nc1cc(Cl)ccc1Cl)C(Cl)(Cl)Cl)c1ccco1 (stereo unspecified),6.31 µM (active),
CCCCSCc1nc2nc(Cl)c(Cl)nc2[nH]1,,-27.9% [at 11.4 µM] (inactive)
O=C(O)COC(=O)Cc1ccccc1Nc1c(Cl)cccc1Cl,,-3.09% [at 25.6 µM] (inactive)
O=C1C2C3C=CC(C3)C2C(=O)N1c1ncn[nH]1 (stereo unspecified),inactive,
CN(c1ccc(C(=O)NCc2ccccn2)cc1)S(C)(=O)=O,inactive,
O=C(COC(=O)c1cnccn1)NCc1ccccc1,,-20.5% [at 11.4 µM] (inactive)
COc1cccc(-c2cc(N(C)Cc3ccco3)ncn2)c1,25.1 µM (active),
Cc1ccc2ccccc2c1CSc1nc(N)nc2c1ncn2CC(C)C,,-24.4% [at 11.4 µM] (inactive)
COc1ccc(-c2cc(C(F)(F)F)nc(N3CCOCC3)n2)cc1OC,15.8 µM (active),
COCCNC(=O)CCCCCn1c(=S)[nH]c2ccccc2c1=O,8.91 µM (active),
COCCn1c(=O)c(-c2cccc(C#N)c2)nc2cnc(Oc3ccccc3)nc21,25.1 µM (active),
CO[C@]1(NC(=O)Cc2cccs2)C(=O)N2C(C(=O)O)=C(COC(N)=O)CS[C@H]21,inactive,
CCN(C1CCCCC1)S(=O)(=O)c1ccc(S(=O)(=O)NCc2ccncc2)cc1,7.08 µM (active),
CC[N+](C)(CC)CCC[n+]1c(-c2ccccc2)c2cc(N)ccc2c2ccc(N)cc21,15.8 µM (active),
CN(Cc1ccco1)c1ccnc(-c2cccc(NS(C)(=O)=O)c2)n1,6.31 µM (active),

# Reference: PubChem BioAssay AID1851 (National Center for Advancing Translational Sciences (NCATS), 2009)
